Laboratory results taken from PubChem BioAssay (Tox21).
Records with an inconclusive call do not appear. Calls of active or inactive are those of the source. Unless noted, calls follow the shape of the dose curve; as a rule, active = well fitted curve in the direction sought with a large enough effect in the repeat runs; inconclusive = weak or mixed curves; inactive = no such curve, though single readings can be large; an effect the other way counts as inactive or inconclusive.

Tests used:
[1] = A CellTox Green Cytotoxicity Assay to monitor cytotoxicity in HEK293 cells - 8 hour (AID 1224884); also: nearly all actives have a fitted effect of over 35% in size
How it was run: (§1)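 Fluorescence intensity, read at 0, 8, 16, 24, 32 and 40 h of compound treatment, reflected dye binding to DNA of dead HEK293 cells; compounds (23 nL, DMSO) were added 5 h after plating cells with reagent.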

[2] = qHTS RealTime-Glo MT Cell Viability Assay in HepG2 cells - 16 hour (AID 1224885); also: nearly all actives have a fitted effect of over 50% in size
How it was run: (§2)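 Compound treatment began 5 h after plating HepG2 cells (600/well) with NanoLuc luciferase and prosubstrate. Plates stayed at 37 C for 40 h; luminescence was captured at six time points, 0 h through 40 h.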

[3] = qHTS RealTime-Glo MT Cell Viability Assay in HEK293 cells - 24 hour (AID 1224886); also: top concentration of the series differs between compounds; nearly all actives have a fitted effect of over 50% in size
How it was run: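 Quantitative high-throughput screen of the Tox21 10K library in HEK293: cells and RealTime-Glo reagents plated together, compound added at 5 h, luminescence monitored through 40 h at 37 C.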

[4] = qHTS RealTime-Glo MT Cell Viability Assay in HEK293 cells - 8 hour (AID 1224887); also: top concentration of the series differs between compounds; nearly all actives have a fitted effect of over 50% in size
How it was run: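 Viable HEK293 cells reduce a cell-permeant prosubstrate; the product diffuses out and is consumed by NanoLuc in the medium to give light. Compounds went in after a 5 h incubation and plates were read over the treatment course.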

[5] = A CellTox Green Cytotoxicity Assay to monitor cytotoxicity in HEK293 cells - 16 hour (AID 1224888); also: nearly all actives have a fitted effect of over 35% in size
How it was run: as §1

[6] = qHTS RealTime-Glo MT Cell Viability Assay in HepG2 cells - 0 hour (AID 1224889); also: nearly all actives have a fitted effect of over 50% in size
How it was run: as §2

[7] = A CellTox Green Cytotoxicity Assay to monitor cytotoxicity in HepG2 cells - 8 hour (AID 1224890); also: nearly all actives have a fitted effect of over 45% in size
How it was run: (§3)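 Using 1536-well format, dye-containing HepG2 suspension was seeded, allowed 5 h at 37 C/5% CO2, dosed by pintool with compounds, positive and negative controls, and imaged for fluorescence across 40 h.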

[8] = qHTS assay to identify small molecule antagonists of the estrogen receptor alpha (ER-alpha) signaling pathway using the BG1 cell line in the presence of 0.1 nM 17-beta-estradiol - cell viability counter screen (AID 1259241); also: nearly all actives have a fitted effect of over 40% in size
How it was run: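 CellTiter-Fluor read (30 min, 37C) on ER-alpha/ERE-luc VM7Luc4E2 cells; 22 hr compound treatment; agonist 0.1 nM E2 final; same-well multiplex.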

[9] = qHTS assay to identify small molecule HDAC inhibitors (AID 1259364);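 also: wild-type HCT-116 cells with endogenous class I/II HDAC activity; top concentration of the series differs between compounds; nearly all actives have a fitted effect of over 45% in size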
How it was run: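 Read-out: luminescence of HDAC-Glo I/II reagent, 30 min RT, reflecting class I/II deacetylase activity in whole HCT-116 cells pre-exposed 2 h to DMSO-dissolved compounds.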

[10] = qHTS assay to identify small molecule HDAC inhibitors - cell viability counter screen (AID 1259365)
How it was run: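 To flag cytotoxic hits, 1,500 wild-type HCT-116 cells per well, plated the day before, receive test compounds for 2hr at 37 C before CellTiter-Glo reagent and a luminescence read.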

[11] = qHTS assay to identify small molecule agonists of the sonic hedgehog signaling (Shh) pathway - cell viability counter screen (AID 1259366); also: nearly all actives have a fitted effect of over 50% in size
How it was run: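 Fluorescence from CellTiter-Fluor reports live cells in this counter screen. NIH/3T3-derived Gli1-Luc reporter cells receive test compounds for 24hr at 37C; reagent goes in at 23hr.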

[12] = A CellTox Green Cytotoxicity Assay to monitor cytotoxicity in HepG2 cells - 32 hour (AID 1224883); also: nearly all actives have a fitted effect of over 50% in size
How it was run: as §3

[13] = qHTS assay to identify small molecule antagonists of the sonic hedgehog signaling (Shh) pathway - cell viability counter screen (AID 1259367); also: nearly all actives have a fitted effect of over 55% in size
How it was run: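 Seed 3T3 Gli1-Luc cells at 2,000 per well; incubate 4 hr; add compound in DMSO, then conditioned medium; incubate at 37C with 5% CO2; add CellTiter-Fluor after 23 hr; read fluorescence 1 hr later.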

[14] = qHTS assay to identify small molecule agonists of the sonic hedgehog signaling (Shh) pathway (AID 1259368; calls by dose curve;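 also: NIH/3T3-derived 3T3Gli1-Luc cells carrying a stable Gli1-driven firefly luciferase reporter; series mostly up to about 92 µM; nearly all actives have a fitted effect of over 15% in size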)
How it was run: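 A Gli1 transcriptional response element controlled firefly luciferase in 3T3Gli1-Luc cells. Compounds and a positive control were added 4 hr after plating, and cells were incubated a further 24 hr at 37 C before luminescence detection.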

[15] = qHTS assay to identify small molecule antagonists of the sonic hedgehog signaling (Shh) pathway (AID 1259369; calls by dose curve; also: nearly all actives have a fitted effect of over 45% in size; also: potency is read from the fitted curve at half-maximal effect)
How it was run: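 For antagonist detection, the reporter line received test compounds together with conditioned medium, incubated 24hr at 37 C, 5% CO2, then luminescence was recorded following 30min room-temperature luciferase reagent incubation.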

[16] = target: Estrogen receptor beta (Homo sapiens) (UniProt Q92731); assay: qHTS assay to identify small molecule agonists of the estrogen receptor beta (ER-beta) signaling pathway (AID 1259377; active = well fitted activation curve with a large enough effect in the signal ratio in the repeat runs, not every such curve was filed as active; the % refers to the signal ratio)
Chain of Estrogen receptor beta (Homo sapiens) (Q92731 whole entry, looked up): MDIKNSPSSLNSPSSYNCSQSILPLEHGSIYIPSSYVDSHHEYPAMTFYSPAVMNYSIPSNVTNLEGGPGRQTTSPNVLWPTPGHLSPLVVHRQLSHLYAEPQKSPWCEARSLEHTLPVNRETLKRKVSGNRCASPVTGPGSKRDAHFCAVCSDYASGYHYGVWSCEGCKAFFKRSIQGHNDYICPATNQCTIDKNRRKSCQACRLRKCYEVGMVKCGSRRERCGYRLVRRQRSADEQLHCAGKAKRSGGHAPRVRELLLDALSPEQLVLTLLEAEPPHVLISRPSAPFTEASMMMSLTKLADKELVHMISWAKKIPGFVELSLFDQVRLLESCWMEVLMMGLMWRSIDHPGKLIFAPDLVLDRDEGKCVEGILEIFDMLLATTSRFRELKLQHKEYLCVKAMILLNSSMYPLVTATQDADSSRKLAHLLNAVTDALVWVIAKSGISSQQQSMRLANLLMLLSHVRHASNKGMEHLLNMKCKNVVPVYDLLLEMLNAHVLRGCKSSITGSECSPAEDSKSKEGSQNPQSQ
How it was run: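 Screening used GripTite ER-beta-UAS-bla cells held in 2% charcoal-stripped FBS medium. After overnight (16 hr) compound incubation at 37C, beta-lactamase activity was detected with a FRET substrate by fluorescence.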

[17] = qHTS assay to identify small molecule antagonists of the androgen receptor (AR) signaling pathway using the MDA cell line in the presence of 0.5 nM R1881 - cell viability counter screen (AID 1259242); also: nearly all actives have a fitted effect of over 45% in size
How it was run: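 Viability of MDA-kb2 cells was multiplexed with the luciferase AR readout; after 16 hr with compounds and R1881 at 0.5 nM final, CellTiter-Fluor fluorescence was recorded.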

[18] = target: Estrogen receptor (Homo sapiens) (UniProt P03372); assay: qHTS assay to identify small molecule antagonists of the estrogen receptor alpha (ER-alpha) signaling pathway using the BG1 cell line in the presence of 0.1 nM 17-beta-estradiol (AID 1259244); also: nearly all actives have a fitted effect of over 50% in size
Chain of Estrogen receptor (Homo sapiens) (P03372 whole entry, looked up): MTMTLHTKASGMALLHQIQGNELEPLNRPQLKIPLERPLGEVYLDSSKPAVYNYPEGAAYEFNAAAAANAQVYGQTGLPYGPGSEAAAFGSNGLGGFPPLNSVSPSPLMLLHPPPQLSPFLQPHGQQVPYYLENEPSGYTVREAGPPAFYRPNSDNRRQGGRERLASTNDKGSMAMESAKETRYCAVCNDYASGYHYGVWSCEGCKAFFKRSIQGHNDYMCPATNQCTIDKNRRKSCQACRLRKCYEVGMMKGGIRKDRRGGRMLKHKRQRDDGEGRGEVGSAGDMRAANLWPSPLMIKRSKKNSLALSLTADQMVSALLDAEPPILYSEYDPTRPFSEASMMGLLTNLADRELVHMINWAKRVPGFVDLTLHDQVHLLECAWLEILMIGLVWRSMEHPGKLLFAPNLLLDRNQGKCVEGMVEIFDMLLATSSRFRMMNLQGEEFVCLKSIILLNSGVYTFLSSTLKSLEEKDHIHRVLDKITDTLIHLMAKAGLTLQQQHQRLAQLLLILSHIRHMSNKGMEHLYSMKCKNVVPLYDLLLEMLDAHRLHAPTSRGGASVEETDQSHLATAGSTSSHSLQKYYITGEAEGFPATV
How it was run: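 Estradiol at 0.1 nM (final) stimulates the endogenous ER-alpha of VM7Luc4E2 cells carrying an ERE-driven luciferase; compounds are co-incubated 22 h at 37C and luciferase output quantified by luminescence.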

[19] = target: Androgen receptor (Homo sapiens) (UniProt P10275); assay: qHTS assay to identify small molecule antagonists of the androgen receptor (AR) signaling pathway using the MDA cell line in the presence of 0.5 nM R1881 (AID 1259243); also: nearly all actives have a fitted effect of over 50% in size
Chain of Androgen receptor (Homo sapiens) (P10275 whole entry, looked up): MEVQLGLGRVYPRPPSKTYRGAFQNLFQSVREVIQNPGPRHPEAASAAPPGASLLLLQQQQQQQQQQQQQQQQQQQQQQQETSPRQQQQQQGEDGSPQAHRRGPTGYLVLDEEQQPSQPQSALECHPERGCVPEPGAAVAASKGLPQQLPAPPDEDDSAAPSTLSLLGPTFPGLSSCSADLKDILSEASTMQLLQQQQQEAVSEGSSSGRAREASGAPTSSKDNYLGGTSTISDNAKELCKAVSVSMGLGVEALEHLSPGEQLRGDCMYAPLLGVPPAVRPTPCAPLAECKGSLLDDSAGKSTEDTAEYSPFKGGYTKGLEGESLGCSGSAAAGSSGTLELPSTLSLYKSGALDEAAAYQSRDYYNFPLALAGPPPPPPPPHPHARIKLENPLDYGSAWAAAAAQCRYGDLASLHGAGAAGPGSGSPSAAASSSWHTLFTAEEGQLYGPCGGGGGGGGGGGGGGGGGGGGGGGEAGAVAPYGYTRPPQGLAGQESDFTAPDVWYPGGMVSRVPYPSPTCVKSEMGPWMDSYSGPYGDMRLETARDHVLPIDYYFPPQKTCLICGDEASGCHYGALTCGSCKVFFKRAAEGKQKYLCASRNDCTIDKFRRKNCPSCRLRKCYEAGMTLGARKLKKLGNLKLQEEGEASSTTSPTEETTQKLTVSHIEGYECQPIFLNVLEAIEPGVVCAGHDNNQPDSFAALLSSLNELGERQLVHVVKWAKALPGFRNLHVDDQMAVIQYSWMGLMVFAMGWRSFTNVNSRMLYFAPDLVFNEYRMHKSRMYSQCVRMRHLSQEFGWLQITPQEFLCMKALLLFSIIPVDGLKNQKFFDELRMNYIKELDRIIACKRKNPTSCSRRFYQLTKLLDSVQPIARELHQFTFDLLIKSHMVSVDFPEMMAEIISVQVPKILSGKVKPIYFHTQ
How it was run: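 Reporter cells cultured without CO2 receive test chemicals, then 0.5 nM R1881 final; after 16 hr at 37C, ONE-Glo is added and light output recorded.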
% is scaled to controls: 0 for no effect and ±100 for the full control effect.

CC(C)(C)c1cc(CCC(=O)NN)cc(C(C)(C)C)c1O
inactive: Potency [1] | outcome [2] | Potency [3] | Potency [4] | outcome [5] | Potency [6] | outcome [7] | Potency [8] | Potency [9] | outcome [10] | Potency [11]

CCCCCCN
active: Potency [15] 61.1 µM
inactive: Potency [12] | outcome [2] | Potency [3] | Potency [4] | outcome [5] | Potency [6] | outcome [7] | Potency [8] | Potency [9] | outcome [10] | Potency [11] | Potency [13] | outcome [14]

OCCCCC(O)CO (centres undefined)
inactive: Potency [12] | outcome [2] | Potency [3] | Potency [4] | outcome [5] | Potency [6] | outcome [7] | Potency [8] | Potency [9] | outcome [10] | Potency [11] | Potency [13] | outcome [14] | Potency [15] | Potency [16]

CC(C)CC(=O)O
inactive: Potency [12] | outcome [2] | Potency [3] | Potency [4] | outcome [5] | Potency [6] | outcome [7] | Potency [8] | outcome [17] | Potency [9] | outcome [10] | Potency [11] | Potency [13] | Potency [16]

CCCCN
inactive: Potency [12] | outcome [2] | Potency [3] | Potency [4] | Potency [6] | outcome [7] | Potency [8] | outcome [17] | Potency [18] | Potency [9] | outcome [10] | Potency [11] | Potency [13] | outcome [14] | Potency [15] | Potency [16]

Cc1ccccc1N=O
inactive: Potency [12] | outcome [2] | Potency [3] | outcome [5] | Potency [6] | outcome [7] | Potency [8] | outcome [17] | Potency [9] | outcome [10] | Potency [11] | Potency [13] | outcome [14] | Potency [15]

CCCCCCCC/C=C\CCCCCCCC(=O)OCCCC
inactive: cytotoxicity increase [12] -13.6% [at 15.8 µM] | activity change, negative = cytotoxic [2] 1.32% [at 15.8 µM] | activity change [5] -29.4% [at 15.8 µM] | activity change, negative = cytotoxicity [6] -22.5% [at 15.8 µM] | cytotoxicity increase [7] -0.525% [at 15.8 µM] | activity change, negative = cytotoxicity [8] -3.36% [at 19 µM] | viability change, negative = cytotoxic [17] -4.19% [at 19 µM] | activity change, negative = inhibition [9] 2.78% [at 19 µM] | activity change, negative = cytotoxicity [10] -0.686% [at 19 µM] | viability change, negative = cytotoxic [11] -5.96% [at 19 µM] | activity change [14] -0.497% [at 18.9 µM] | activity change, negative = inhibition [15] 17.1% [at 19 µM] | activation [16] -0.0077% [at 19 µM]

COc1cc(NS(=O)(=O)c2ccc(N)cc2)nc(OC)n1
inactive: Potency [12] | outcome [2] | Potency [3] | Potency [4] | Potency [6] | outcome [7] | outcome [17] | Potency [19] | Potency [18] | Potency [9] | outcome [10] | Potency [11] | Potency [15] | Potency [16]

O=C(O)Cc1ccc(Cl)cc1Cl
inactive: Potency [1] | outcome [2] | Potency [3] | Potency [4] | outcome [5] | Potency [8] | outcome [17] | Potency [19] | Potency [18] | Potency [9] | outcome [10] | Potency [11] | Potency [13] | outcome [14] | Potency [16]

CCOC(=O)CC(=O)c1ccccc1
inactive: Potency [12] | outcome [2] | Potency [3] | Potency [4] | outcome [5] | Potency [6] | outcome [7] | outcome [17] | Potency [18] | outcome [10] | Potency [11] | Potency [13] | outcome [14] | Potency [15] | Potency [16]

C=CCCCCCCCCCCCC
inactive: Potency [12] | outcome [2] | Potency [3] | Potency [4] | Potency [6] | outcome [7] | Potency [8] | Potency [19] | Potency [9] | outcome [10] | Potency [11] | Potency [13] | outcome [14] | Potency [16]

CC(=O)NCc1c(I)c(NC(C)=O)c(I)c(C(=O)O)c1I
inactive: outcome [2] | Potency [3] | Potency [4] | outcome [5] | Potency [6] | Potency [8] | outcome [17] | Potency [19] | Potency [9] | outcome [10] | Potency [11] | Potency [13] | outcome [14] | Potency [16]
